HPGD block = blocks human HPGD enzyme activity. P15428. purified HPGD, NADH fluorescence kinetic, PGE2 substrate. Potency, µM, for the others: at the top dose activity change, negative = inhibition, actives largely listed as inhibitors. 4.3% of 150,000 active; also: potency is read from the fitted curve at half-maximal effect
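NADH formation kinetics: reaction with 30 uM PGE2 and 1 mM NAD+ (final), 20 nM enzyme, Tris-HCl pH 8 with Tween 20, after 15 min compound preincubation at room temperature. Fluorescence change, last versus first of five reads.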
ALDH1A1 block = blocks purified human ALDH1A1 activity | P00352 | Purified ALDH1A1, NADH fluorescence, propionaldehyde substrate | Potency, µM (highest dose often 75.3 µM), for inactives: at the highest dose activity, negative = inhibition, usual class: inhibitors | 7.3% of 220,000 active | AID 1030;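 also: potency is read from the fitted curve at half-maximal effect; plate controls were no enzyme wells and a reference inhibitor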
Target sequence (P00352 whole entry, looked up): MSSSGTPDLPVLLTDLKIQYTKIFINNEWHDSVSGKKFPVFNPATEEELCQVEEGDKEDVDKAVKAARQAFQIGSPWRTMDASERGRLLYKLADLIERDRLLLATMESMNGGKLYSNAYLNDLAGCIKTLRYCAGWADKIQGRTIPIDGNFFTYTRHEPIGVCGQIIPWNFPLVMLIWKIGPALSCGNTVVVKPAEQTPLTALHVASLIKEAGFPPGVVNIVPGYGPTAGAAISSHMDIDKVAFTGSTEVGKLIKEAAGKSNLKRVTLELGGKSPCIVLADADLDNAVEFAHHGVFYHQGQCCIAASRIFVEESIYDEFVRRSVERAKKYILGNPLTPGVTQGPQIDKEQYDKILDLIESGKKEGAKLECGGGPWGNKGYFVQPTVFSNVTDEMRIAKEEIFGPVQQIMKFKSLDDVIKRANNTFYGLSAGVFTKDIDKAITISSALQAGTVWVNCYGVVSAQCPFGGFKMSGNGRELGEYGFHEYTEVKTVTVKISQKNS
PNC assembly inh = inhibitors of perinucleolar compartment assembly. PC3M PTB-GFP, PNC prevalence imaging, 16 h; stronger effect = lower value. activity change (PNC), negative = inhibition, % at 10 µM. 3.1% of 140,000 active. AID 2417;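 active = readout at or below -70, meaning at least 70% loss of cells showing the perinucleolar compartment, a nuclear body marking cancer cells; inconclusive = readout between -30 and a set limit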;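 also: plate controls were DMSO wells for no effect and camptothecin positive control wells for full effect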
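Compounds are pinned in duplicate onto adhered PC3M cells stably expressing GFP-tagged PTB and incubated 16 h at 37 C. Cells are then fixed, nuclei stained with Hoechst, and PNC-positive cells counted.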
Active calls of the source: *; ? = inconclusive; nt = no result given; ! = not confirmed by another sample; [ ] = dose if it differs, or a comment. Shown are actives, neighbours in structure and some others; about 11% of the full set was active somewhere. Unless noted, calls follow the shape of the dose curve; as a rule, active = well fitted inhibition curve with a large enough effect (not every such curve was filed as active); inconclusive = small, poorly fitted or top-dose-only effect, or another doubt; inactive = no such curve, though single readings can be large or run the other way. Unless noted, % is scaled to controls: 0 for no effect and ±100 for the full control effect.

SMILES	HPGD block	ALDH1A1 block	PNC assembly inh
O=C(NCCc1nnc2ccc(NCc3ccc(Cl)cc3)nn12)c1ccccc1	nt	11%	nt
COc1ccc(NC(=O)C(CC(=O)O)C(C)c2ccccc2)cc1 (stereo unspecified)	nt	6%	nt
O=C(c1ccc(Cl)cc1)N1CCC(O)(CSc2ccc(Cl)cc2Cl)CC1	-20%	22µM*	-12
COc1ccc(CCNC(=O)CSc2nnc3ccccn23)cc1	nt	-3%	nt
CC(=O)NC(C(=O)O)C(C)(C)SN=O (stereo unspecified)	-6%	1%	nt
COc1ccc2c(c1)C(C1=C(O)CC(C)(C)CC1=O)C1=C(CC(C)(C)CC1=O)O2 (stereo unspecified)	-9%	-3%	?
O=C1c2ccccc2NC2(CCCC2)N1O	20µM*	1%	-108*
O=C(CCc1ccccc1)OCC(=O)c1ccc([N+](=O)[O-])cc1	nt	8.9µM*	nt
O=C(NCCCn1ccnc1)C(=O)Nc1ccccc1	nt	5%	nt
O=C(O)c1cc(NN=Nc2ccc(Br)cc2)cc([N+](=O)[O-])c1	nt	6.3µM*	nt
CCC(=C(c1ccc(OC)cc1)c1ccc(OC)cc1)c1cn(CC(O)CN2CCN(C)CC2)c2ccccc12 (stereo unspecified)	-12%	-14%	?
CCCC1(C)Nc2ccccc2-c2nc3ccccc3n21 (stereo unspecified)	?	?	-82*
CC(=O)c1ccc(S(=O)c2ccccc2)cc1 (stereo unspecified)	?	2%	?
CCOC(=O)C(C)Oc1ccc(OCc2ccccc2)cc1 (stereo unspecified)	nt	0%	nt
CCOCCCNC(=O)c1ccc(N(C)S(=O)(=O)c2ccc(OC)cc2)cc1	1.6µM*	-11%	?
Cc1ccc(N2C(=O)N(CC(=O)Nc3ccc(C)c(C)c3[N+](=O)[O-])C(=O)C2C)cc1 (stereo unspecified)	nt	3%	nt
N=c1n(CCN2CCCC2)c2ccccc2n1CC(O)c1ccco1 (stereo unspecified)	0%	8%	-92*
N#CCCCSc1nnc(CSc2nc3ccccc3s2)n1-c1ccccc1	-7%	-2%	0
O=C(COc1cccc(Br)c1)N/N=C1\CCCc2ccccc21	nt	-1%	nt
CCc1cc2c(N3CCN(c4ccccc4)CC3)ncnc2s1	-24%	-8%	34
C=CCC(C)(NCc1ccccc1)C(=O)OCC (stereo unspecified)	-5%	-8%	nt
CCn1c(-c2cccnc2)n[nH]c1=S	0%	12%	45
CN(C)CCNC(=S)Nc1ccc(Cl)cc1	-3%	-2%	?
CCCc1[nH]nc2c1C(c1ccc(O)cc1OCC)C(C#N)=C(N)O2 (stereo unspecified)	-5%	18µM*	-3
Brc1ccc(OCCOCCN2CCOCC2)cc1	-4%	9%	15
SMILES	HPGD block	ALDH1A1 block	PNC assembly inh
CC(C)C(=O)Nc1nnc(SCC(=O)NCc2ccc3c(c2)OCO3)s1	nt	4%	nt
CC1=C(C(=O)N(C)C)C(c2ccc(N3CCOCC3)cc2)NC(=O)N1 (stereo unspecified)	nt	-1%	nt
CCCCOc1cccc(C(=O)NC(=S)Nc2cccc(C(F)(F)F)c2)c1	-21%	8.9µM*	14
Cc1ccc(Cl)cc1Nc1nc(-c2sc(NC(=O)c3cccc(Cl)c3)nc2C)cs1	-19%	?	37
COc1ccc(C(=O)NCC(=O)OCC(=O)c2ccc3c(c2)NC(=O)CO3)cc1OC	nt	9%	nt
COc1ccc(C2CC(=O)C3=C(C2)Nc2ncnn2C3c2ccccc2)cc1 (stereo unspecified)	-14%	?	-107*
COc1cccc(N2CCN(C(=O)Nc3ccccc3Cl)CC2)c1	nt	12%	nt
COc1cccc(C(=O)Nc2ccc(S(=O)(=O)Nc3nccc(C)n3)cc2)c1	28µM*	-11%	?
CCOC(=O)c1cnn(-c2ccccc2)c1-n1cccc1	-8%	0%	12
O=C(CSc1ncnc2c1oc1ccccc12)N1CCCc2ccccc21	-19%	?	?
Cc1ccc(C(=O)Nc2cccc(C(=O)N3CCOCC3)c2)cc1	-7%	10%	44
Oc1ccc(N2CCN(c3ncnc4sc(-c5ccccc5)cc34)CC2)cc1	nt	25µM*	nt
CCCNC(=O)c1ccc2snnc2c1	-16%	?	6
CC(=O)NC1=C(NC2CCS(=O)(=O)C2)C(=O)c2ccccc2C1=O (stereo unspecified)	11µM*	4%	-28
O=C1CC(C(=O)N2CCN(c3ccc(F)cc3)CC2)CN1CCc1ccccc1 (stereo unspecified)	-7%	-11%	11
CCOC(=O)c1sc(NC(=O)c2ccncc2)c(C#N)c1C	14µM*	3.2µM*	-4
O=[N+]([O-])c1cc(-c2nnc(Nc3ccc(O)cc3)c3ccccc23)ccc1N1CCOCC1	-9%	?	-23
Cc1ccc(OCc2ccc(C(=O)N3CCOCC3)cc2)cc1C	25µM*	0%	?
O=C(CSc1ncccn1)NCc1cccc(Cl)c1	nt	14%	nt
Cc1ccc(C(=O)ONc2ccc(N=O)cc2)cc1	-6%	?	-117*
CCOC(=O)C1=C(C)NC(=O)NC1c1ccc(-c2ccc(Cl)cc2)o1 (stereo unspecified)	nt	6%	nt
N=C1C(=O)OCC1c1ccccc1NC(=O)Nc1ccccc1 (stereo unspecified)	nt	-5%	nt
CCOc1ccc(N=C2NC(=O)S/C2=C\c2ccc(N(C)C)cc2)cc1	-11%	-1%	-12
O=C(NCc1ccccn1)c1ccc2ccccc2n1	-17%	-6%	89
Cc1ccc(N2C(=O)C3C4C=CC(CNC(=S)Nc5cccc(Cl)c5)(O4)C3C2=O)cc1 (stereo unspecified)	-28%	1.6µM*	-12
SMILES	HPGD block	ALDH1A1 block	PNC assembly inh
COc1cccc(C(=O)NC2CCN(C(=O)N3c4ccccc4Sc4ccccc43)CC2)c1	-17%	7%	-14
CCOC(=O)N1CCN(C(=O)CSc2ccc3nnc(CCNC(=O)c4ccc(OC)cc4)n3n2)CC1	nt	7.9µM*	nt
Cc1cccc(/C=N/NC(=O)C2CCCNC2=O)c1 (stereo unspecified)	2%	0%	-85*
CC(C)c1ccccc1NC(=O)c1ccc(CN(c2ccccc2)S(=O)(=O)c2ccccc2)cc1	-10%	7%	?
CC(=O)Nc1ccc(S(=O)(=O)N/N=C/c2ccc(C)s2)cc1	-14%	?	-20
CCOC(=O)c1c(N)sc(N)c1C(=O)OCC	8.9µM*	1.8µM*	?
COCC(=O)N1CCCc2ccccc21	-6%	-3%	17
CC(=O)N1CC[n+]2c(-c3ccc(Cl)cc3)csc21	18µM*	?	-26
Cc1ccc(C(=O)OC2OC(=O)C(Cl)=C2N2CCOCC2)cc1 (stereo unspecified)	0%	12%	?
NCCC[C@@H](CC(=O)N[C@@H]1CCCC[C@H]1C(=O)N[C@H](CC(=O)N[C@@H](CCC(=O)O)CC(=O)O)Cc1ccccc1)NC(=O)C[C@H](Cc1c[nH]c2ccccc12)NC(=O)[C@@H]1CCCC[C@H]1N	-5%	-7%	nt
CCOc1cc(-c2nc(-c3ccccc3)c(-c3cc([N+](=O)[O-])ccc3C)[nH]2)ccc1O	-2%	6.3µM*	-2
CNC(=O)CSCc1c(F)cccc1Cl	5%	0%	-9

Compound activity: PubChem BioAssay, National Center for Advancing Translational Sciences (NCATS)
